Measured values: PubChem BioAssay (Tox21)
Records with an inconclusive call do not appear. Active and inactive are the calls of the source. Unless noted, calls come from the whole dose curve; as a rule, active = well fitted curve in the direction sought with a large enough effect in the repeat runs; inconclusive = weak or mixed curves; inactive = no such curve, though single readings can be large; an effect the other way counts as inactive or inconclusive.

Assays:
[1] = qHTS assay to identify small molecule agonists of the RXR signaling pathway - cell viability counter screen (AID 1159529);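 note: HEK 293T cells carrying an RXR-alpha UAS beta-lactamase reporter; series mostly up to about 77 µM; nearly all actives have a fitted effect of over 50% in size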
In short: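 In this parallel viability measure, GeneBLAzer RXR-alpha HEK 293T cells (2% charcoal-stripped FBS) were given a 5 hr preincubation, treated with compounds 16 hr at 37 C, and read by CellTiter-Glo luminescence.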

[2] = qHTS assay to identify small molecule antagonists of the retinoid acid receptor (RAR) signaling pathway - cell viability counter screen (AID 1159551); note: nearly all actives have a fitted effect of over 35% in size
In short: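 Cytotoxicity counter screen: ATP content quantified by CellTiter-Glo luminescence in C3RL4 cells treated 6 hr at 37 C with compound and retinol (1 uM final). Cells plated at 1,000/well and cultured overnight before dosing.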

[3] = qHTS assay to identify small molecule antagonists of the retinoic acid receptor (RAR) signaling pathway (AID 1159552; note: nearly all actives have a fitted effect of over 50% in size)
In short: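 C3RL4 RARE-luc cells, overnight plating; retinol 1 uM final added right after compound; 6 hr 37 C; luciferase read at 30 min RT.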

[4] = qHTS assay to identify small molecule agonists of the retinoic acid receptor (RAR) signaling pathway (AID 1159553)
In short: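 Luminescence was measured 30 min after luciferase reagent addition at room temperature. Before that, C3RL4 reporter cells (1,000 per well, plated overnight) were treated with compound for 6 hr at 37 C and 5% CO2.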

[5] = qHTS assay to identify small molecule antagonists of the estrogen related receptor (ERR) signaling pathway from Tox21 library - cell viability counter screen (AID 1224834); note: nearly all actives have a fitted effect of over 30% in size
In short: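 CellTiter-Fluor fluorescence, read after 30 min at 37 C, measures viability of ERR cells. Cells plated at 2,000/well and incubated 6 h before pin-tool compound addition, then exposed 17.5 hours at 37 C.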

[6] = molecular target: Luciferin 4-monooxygenase (Photinus pyralis) (UniProt P08659); experiment: qHTS assay to identify small molecule inhibitors of firefly luciferase (AID 1224835); note: series mostly up to about 120 µM; nearly all actives have a fitted effect of over 25% in size
Sequence of Luciferin 4-monooxygenase (Photinus pyralis) (P08659 whole entry, looked up): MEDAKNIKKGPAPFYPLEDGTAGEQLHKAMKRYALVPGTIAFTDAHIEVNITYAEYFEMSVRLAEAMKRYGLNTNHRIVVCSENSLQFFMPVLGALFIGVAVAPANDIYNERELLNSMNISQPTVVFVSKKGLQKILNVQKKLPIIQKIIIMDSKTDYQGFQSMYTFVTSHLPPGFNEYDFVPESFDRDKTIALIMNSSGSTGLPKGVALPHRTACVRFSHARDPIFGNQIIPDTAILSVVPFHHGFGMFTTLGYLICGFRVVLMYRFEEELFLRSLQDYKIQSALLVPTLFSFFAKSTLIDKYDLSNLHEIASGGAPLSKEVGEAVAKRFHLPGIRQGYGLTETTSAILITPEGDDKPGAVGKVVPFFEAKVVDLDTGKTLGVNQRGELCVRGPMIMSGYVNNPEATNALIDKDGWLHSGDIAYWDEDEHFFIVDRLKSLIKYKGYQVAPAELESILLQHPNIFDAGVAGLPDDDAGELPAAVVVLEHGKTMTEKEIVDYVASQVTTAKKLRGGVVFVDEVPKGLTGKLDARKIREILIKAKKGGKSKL
In short: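 Biochemical qHTS: compounds run as interplate titrations against purified firefly enzyme, with D-luciferin and ATP each at its KM concentration. Light output recorded by CCD imaging.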

[7] = qHTS assay to identify small molecule agonists of the constitutive androstane receptor (CAR) signaling pathway - cell viability counter screen (AID 1224836); note: series mostly up to about 92 µM; nearly all actives have a fitted effect of over 45% in size
In short: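 Using CellTiter-Fluor, viability of HepG2 cells harbouring hCAR and CYP2B6-2.2kb was measured following 23 h incubation with a 15-concentration compound series plus PK11195 (0.75 uM final).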

[8] = qHTS assay to identify small molecule antagonists of the constitutive androstane receptor (CAR) signaling pathway - cell viability counter screen (AID 1224837); note: series mostly up to about 92 µM; nearly all actives have a fitted effect of over 45% in size
In short: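 Cytotoxicity counter-screen: CellTiter-Fluor fluorescence after 23 h compound exposure (15-point qHTS) in double-stable HepG2-CYP2B6-hCAR cells, with 50 nM CITCO added.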

[9] = molecular target: Nuclear receptor subfamily 1 group I member 3 (Homo sapiens) (UniProt Q14994); experiment: qHTS assay to identify small molecule antagonists of the constitutive androstane receptor (CAR) signaling pathway (AID 1224838);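 note: HepG2 cells stably expressing hCAR with CYP2B6 luciferase reporter stimulated by CITCO; nearly all actives have a fitted effect of over 40% in size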
Sequence of Nuclear receptor subfamily 1 group I member 3 (Homo sapiens) (Q14994 whole entry, looked up): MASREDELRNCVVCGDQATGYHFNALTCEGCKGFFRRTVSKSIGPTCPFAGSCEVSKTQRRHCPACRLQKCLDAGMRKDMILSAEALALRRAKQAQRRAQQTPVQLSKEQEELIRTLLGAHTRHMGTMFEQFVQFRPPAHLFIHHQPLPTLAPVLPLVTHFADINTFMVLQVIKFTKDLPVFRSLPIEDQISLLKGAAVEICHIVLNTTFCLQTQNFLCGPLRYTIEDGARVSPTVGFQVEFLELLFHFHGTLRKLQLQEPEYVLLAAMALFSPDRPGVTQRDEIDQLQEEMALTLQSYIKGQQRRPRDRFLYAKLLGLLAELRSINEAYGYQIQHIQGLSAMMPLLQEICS
In short: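 Antagonism measured as luciferase signal (ONE-Glo, 30 min, room temperature) in CAR-stimulated cells: HepG2-CYP2B6-hCAR double-stable line exposed 24 hr at 37 C to compound in a 15-point series plus 50 nM CITCO.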

[10] = molecular target: Nuclear receptor subfamily 1 group I member 3 (Homo sapiens) (UniProt Q14994); experiment: qHTS assay to identify small molecule agonists of the constitutive androstane receptor (CAR) signaling pathway (AID 1224839);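 note: HepG2 cells stably carrying human CAR and a CYP2B6 luciferase reporter; series mostly up to about 92 µM; nearly all actives have a fitted effect of over 15% in size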
In short: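 Double-stable HepG2 cells (hCAR, CYP2B6-2.2kb) seeded 4 h before compound addition. Exposure 24 h with 0.75 uM PK11195 final. Luciferase detected by ONE-Glo.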

[11] = qHTS assay to identify small molecule antagonists of the estrogen related receptor signaling pathway with the pleiotropic PPARgamma coactivator (PGC) from Tox21 10K library - cell viability counter screen (AID 1224840; active = well fitted cell-killing curve with a large enough effect in the repeat runs, not every such curve was filed as active; note: nearly all actives have a fitted effect of over 40% in size)
In short: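 Counter-screen for cytotoxicity: after 17.5 h compound exposure at 37 C, CellTiter-Fluor reagent added to PGC/ERR cells for 30 min and fluorescence read. Cells were seeded at 2,000 per well 6 h before dosing.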

[12] = qHTS assay to identify small molecule antagonists of the estrogen related receptor signaling pathway with the pleiotropic PPARgamma coactivator (PGC) from Tox21 10K library (AID 1224841; call rule not given here; note: series mostly up to about 92 µM; actives are mostly falling curves and most rising ones were filed inactive; nearly all actives have a fitted effect of over 50% in size)
In short: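 Luminescence (One-Glo, 30 min at room temperature) after 18 h compound treatment at 37 C of PGC/ERR reporter cells plated at 2,000 cells/well and settled 6 h beforehand.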

[13] = qHTS assay to identify small molecule agonists of the estrogen related receptor signaling pathway with the pleiotropic PPARgamma coactivator (PGC) from Tox21 10K library (AID 1224842); note: nearly all actives have a fitted effect of over 15% in size
In short: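 PGC/ERR reporter cell line, 2,000 cells per well, incubated 6 h at 37 C before 23 nL compound in DMSO was added. After 18 h at 37 C, One-Glo luminescence read following 30 min at room temperature.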

Measured: Potency

O=C1CCCC(=O)C1
inactive: all assays above

CCCCCCCCCCCCN(CCCCCCCCCCCC)CCCCCCCCCCCC
not listed: [6]
inactive: all other assays above

OCCOc1ccc(OCCO)cc1
inactive: all assays above

CC(C)NCCCC1(C(N)=O)c2ccccc2-c2ccccc21
inactive: all assays above

CCc1ccc(O)c(OC)c1
inactive: all assays above

CC(C)(C)NCCNC(C)(C)C
not listed: [13]
inactive: all other assays above

O=C(CCCN1CCN(c2ccccn2)CC1)c1ccc(F)cc1
not listed: [6]
inactive: all other assays above

CCO[Si](CCC1CCC2OC2C1)(OCC)OCC (stereo not given)
inactive: all assays above

CC(=O)Nc1ccc(S(N)(=O)=O)cc1
not listed: [13]
inactive: all other assays above

N#Cc1ccc(C2CCCc3cncn32)cc1 (stereo not given)
not listed: [6]
inactive: all other assays above
